Screening data deposited in PubChem BioAssay by several laboratories.
Compounds with a hit are over-represented: about 1.2% of the library has one in this group of screens.
Platelet DG rel: inhibitors of platelet dense granule secretion, primary screen, cell-based, MLPCN, human platelets; human platelet-rich plasma, SFLLRN dense granule ATP release, luminescence; actives 0.22% (n = 300,000); inhibition, %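 (compounds screened at 7.5 µM in platelet-rich plasma)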;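 active means mean replicate score, as percent of positive control, at or above 50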
MIN6 prolif: inducers of MIN6 beta-cell proliferation, primary screen, ATP luminescence, uHTS. MIN6 cells proliferation, ATPlite luminescence, 48 h; cells starved in 0.2% serum; 100% = growth in 10% serum. proliferation, % at 10 µM. actives 0.29% (n = 330,000). AID 2380, 2010;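 active means compounds whose signal lies at least 3.5 SD above the mean of all wells on their plate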;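 further: 0% = DMSO-treated cells in low-serum medium and 100% = 10% serum control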
GRK2 aptamer HTS: compounds blocking aptamer binding on GRK2 – biochemical, human GRK2, bead flow cytometry, HTS, primary screen. Beta-adrenergic receptor kinase 1 (Homo sapiens), P25098. FAM-aptamer displacement from GRK2. inhibition of aptamer binding, % at 10 µM. actives 0.59% (n = 330,000). AID 488847, 2010;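 active means inhibition of aptamer binding above 40%, roughly 3 SD of noise, on plates passing a quality check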;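 further: median bead fluorescence of bound FAM aptamer so fluorescent compounds give negative values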
NTR1 ag: agonists of human NTR1, primary screen, imaging, U2OS cells, beta-arrestin-GFP, high content. activation, % at 20 µM. NTR1-U2OS beta-arrestin-GFP spot imaging, agonist mode. actives 0.17% (n = 330,000). Neurotensin receptor type 1 (Homo sapiens), P30989. AID 493036, 2011;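 active means activation at or above 40% of the spot to cytoplasm intensity ratio, with at least 20 cells analyzed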;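 further: 0% = DMSO without peptide and 100% = 100 nM NTR1 peptide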
Target sequence (P30989 whole entry, looked up): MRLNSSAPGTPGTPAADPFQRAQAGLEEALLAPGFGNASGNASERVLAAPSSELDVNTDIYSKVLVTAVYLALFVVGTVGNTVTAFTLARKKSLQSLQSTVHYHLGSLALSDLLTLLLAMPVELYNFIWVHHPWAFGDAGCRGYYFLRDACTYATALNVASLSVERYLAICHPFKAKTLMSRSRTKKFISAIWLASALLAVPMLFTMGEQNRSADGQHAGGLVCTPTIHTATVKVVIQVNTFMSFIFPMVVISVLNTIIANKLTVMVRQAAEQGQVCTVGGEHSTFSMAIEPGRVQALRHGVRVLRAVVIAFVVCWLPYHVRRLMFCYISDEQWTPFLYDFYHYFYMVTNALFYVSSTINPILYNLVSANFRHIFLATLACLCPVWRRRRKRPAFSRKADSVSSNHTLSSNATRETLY
GRK2 CP1: GRK2 aptamer-displacing inhibitors, retest, confirmation, biochemical, cherry pick 1, bead flow cytometry | shares compounds with GRK2 aptamer HTS | bead-bound GRK2, FAM-aptamer displacement | aptamer displacement, % at 10 µM | actives 4% (n = 2,000);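 active means aptamer displacement above 40%, near three times the noise of non-fluorescent compounds, on plates passing quality checks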;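 further: negative values mostly reflect intrinsic compound fluorescence rather than true enhancement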
FAM quench CP1: quenches fluorescent RNA aptamer, GRK2 hit artifact; shares compounds with GRK2 aptamer HTS; Carboxyfluorescein RNA aptamer on beads, flow cytometry quenching; hits give low values; fluorescence response (% of DMSO), % at 10 µM; 2,000 tested, under 10 active; AID 504580;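 active means compounds that quench the bead-bound fluorescent RNA probe, cutting fluorescence to under half of the solvent control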;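 further: counterscreen run without GRK2 so only probe quenching by compound is measured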
GRK2 CP2: GRK2 aptamer-displacing inhibitors, hit retest, confirmation, biochemical, cherry pick 2, bead flow cytometry. shares compounds with GRK2 aptamer HTS. bead-bound GRK2, FAM-aptamer displacement. inhibition of aptamer binding, % at 10 µM. 360 tested, under 10 active;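 active means inhibition of aptamer binding above 40%, about triple the noise seen with nonglowing compounds, on plates passing quality control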;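 further: negative values mostly come from compounds that fluoresce themselves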
FAM quench CP2: aptamer fluorescence quenching in GRK2 counter-screen | fluorescence response vs DMSO, % at 10 µM | 360 tested, under 10 active | AID 588494 | carboxyfluorescein RNA aptamer beads, flow cytometry quenching; hits give low values | shares compounds with GRK2 aptamer HTS;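 active means response vs DMSO under 50%, meaning signal dropped by over half, treated as fluorescence quencher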;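 further: labelled aptamer on streptavidin beads without GRK2 as a quench counter-screen; 100% = bead fluorescence of DMSO wells and lower means quenching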
Active calls of the source: *; · = no result shown.

SMILES | Platelet DG rel | MIN6 prolif | GRK2 aptamer HTS | NTR1 ag | GRK2 CP1 | FAM quench CP1 | others
Cc1nc(N2CCN(C(=O)c3ccco3)CC2)c2c3c(sc2n1)CCCC3 | 2 | -3 | 19 | 2 | -2 | 96
CCOC(=O)c1ccccc1NC(=O)COC(=O)c1ccccc1C(=O)N(C)c1ccccc1 | 0 | 7 | 44* | 3 | -2 | 98
CCOC(=O)C1=C(COC(=O)c2ccco2)NC(=O)NC1CC (configuration not stated) | · | -1 | 83* | 1 | -2 | 101
CCCc1cc(=O)n2[nH]c(-c3ccc(Cl)cc3)cc2n1 | 3 | 0 | 0 | 0 | · | ·
COc1ccc(C)cc1N1CC(C(=O)Nc2ccccc2N2CCCCC2)CC1=O (configuration not stated) | · | -1 | 78* | -1 | -2 | 97
O=C(Nc1ccc(N2CCN(Cc3ccccc3F)CC2)cc1)c1ccccc1[N+](=O)[O-] | 0 | -4 | 1 | 2 | · | ·
COC(=O)c1ccc(C(C(=O)NC2CCCCC2)N(C(=O)Cc2cccs2)C2CC2)cc1 (configuration not stated) | 2 | -2 | 86* | -2 | 18 | 98
Cn1c(=O)[nH]c(=O)c2c1nc(SCCN1CCOCC1)n2Cc1ccccc1 | -3 | -2 | 89* | -1 | -2 | 104
Cc1ccc2nc(N3CCN(c4ccccc4F)CC3)c(C=O)c(=O)n2c1 | 4 | -2 | 64* | -1 | 0 | 100
CCOC(=O)CC(NC(=O)c1cc2cc(Br)ccc2oc1=O)c1cccc([N+](=O)[O-])c1 (configuration not stated) | -6 | 3 | 78* | 3 | · | · | GRK2 CP2=3;FAM quench CP2=99
O=C(NC1CC(=O)N(c2ccc3c(c2)OCCO3)C1)N1CCCCC1 (configuration not stated) | 20 | 0 | 0 | 0 | · | ·
O=C(O)CNS(=O)(=O)c1ccc2c3c(cccc13)C(=O)N2 | 0 | 1 | 78* | -1 | -1 | 100
O=C(CN(Cc1ccccc1)S(=O)(=O)c1ccc(S(=O)(=O)N2CCOCC2)cc1)Nc1ccccc1 | -10 | 1 | 52* | 2 | 0 | 101
O=C(O)CC(C(=O)O)N1C(=O)/C(=C/c2ccc(-c3nc4ccccc4s3)o2)SC1=S (configuration not stated) | -6 | 2 | 44* | -1 | 8 | 181
Cc1ccc(N/C=C/C(=O)c2ccc(C)cc2)cc1 | -3 | -3 | 1 | 2 | · | ·
Cc1cc(C)cc(Oc2nc3ccccn3c(=O)c2/C=C(\C#N)C(=O)NC2CCS(=O)(=O)C2)c1 (configuration not stated) | 15 | 0 | 0 | 1 | · | ·
CCC1CCCCN1CCCNC(=O)C1CCN(S(=O)(=O)N2CCCCC2)CC1 (configuration not stated) | -45 | -2 | 15 | 2 | -41 | 112
Cc1nc2ccc(-c3nc4ccc(N)cc4[nH]3)cc2[nH]1 | -1 | -5 | 88* | 1 | -25 | 102
Cc1cc(C)c(C(=O)COC(=O)c2cc([N+](=O)[O-])ccc2N2CCOCC2)cc1C | -6 | 1 | 0 | 4 | · | ·
CN(C)S(=O)(=O)c1cccc(NC(=O)/C=C/c2ccc(S(=O)(=O)N3CCOCC3)cc2)c1 | · | 1 | 0 | 4 | · | ·
O=C(Cc1cccs1)NCc1cccs1 | 5 | -3 | 0 | 0 | · | ·
Cc1sc2nc(SCC(=O)NCc3ccco3)[nH]c(=O)c2c1C | · | -2 | 1 | 2 | · | · | GRK2 CP2=-13;FAM quench CP2=102
COc1ccc(OC)c(Nc2nc(NCc3ccco3)c3ccccc3n2)c1 | -7 | -4 | 46* | 30 | -2 | 97
CN(CCOc1ccccc1)C(=O)C1CCC(=O)N(CCc2ccc(Cl)cc2)C1 (configuration not stated) | -7 | -1 | 0 | -1 | 0 | 96
COc1ccccc1NC(=O)CCn1c(=S)oc2ccccc21 | · | 0 | 1 | 1 | · | ·
SMILES | Platelet DG rel | MIN6 prolif | GRK2 aptamer HTS | NTR1 ag | GRK2 CP1 | FAM quench CP1 | others
COc1ccc(C(=O)N2CCN(CCc3ccccc3)CC2)cc1[N+](=O)[O-] | -7 | 2 | 0 | 1 | · | ·
CCCCc1cc(=O)oc2cc(OC(C)C(=O)NCCN3CCOCC3)c(Cl)cc12 (configuration not stated) | 7 | 5 | 1 | -1 | · | ·
Cc1cccc(C(=O)N2CCCC(CCC(=O)N3CCN(c4ccccn4)CC3)C2)c1 (configuration not stated) | 11 | -1 | 8 | -1 | · | ·
CC(C)(C)C(=O)N(Cc1ccc(Cl)cc1)c1cnccn1 | -9 | -2 | 1 | -1 | · | ·
O=S(=O)(Nc1ccc(-c2ccc3nncn3n2)cc1)c1ccc(Cl)s1 | -8 | 3 | 0 | 1 | · | ·
c1ccc(CN2CCN(c3ncnc4c3[nH]c3ccccc34)CC2)cc1 | -25 | -7 | 1 | 20 | · | ·
Cn1c(=O)c2[nH]c(N3CCN(c4ccccn4)CC3)nc2n(C)c1=O | 15 | 3 | 1 | -1 | · | ·
C/C(Cn1nnc2ccccc21)=N\OC(=O)c1ccccc1C | -1 | 0 | 75* | 2 | -17 | 96
O=C(c1ccc(S(=O)(=O)N2CCCCC2)cc1)N1CCN(c2ccccc2F)CC1 | 18 | 0 | 2 | 0 | · | ·
COc1cccc(C2=NO[C@@H]3C(=O)N(c4ccc5c(c4)OCCO5)C(=O)[C@H]23)c1OC | 14 | -2 | 3 | 0 | · | · | GRK2 CP2=1;FAM quench CP2=102
Cc1ccc(CNC(=O)C2CCCN(Cc3cnn(-c4ccccc4)c3-n3cccc3)C2)cc1 (configuration not stated) | -6 | -5 | 5 | 3 | -4 | 99
CCCCN(C)C(=O)c1cc2c(Cl)nc3ccccc3c2s1 | 1 | 4 | 49* | 8 | 0 | 102
Cc1cc(=O)oc2cc(OCC(=O)Nc3nccs3)ccc12 | -3 | -1 | 57* | 3 | 0 | 102
O=C(CNc1ccccc1F)Nc1cc(S(=O)(=O)N2CCCCC2)ccc1Cl | · | -2 | 52* | -1 | 3 | 93
COc1ccccc1CN1CC(C(=O)NCCc2ccccc2Cl)CCC1=O (configuration not stated) | 2 | 2 | 76* | 1 | 2 | 96
